# Pf Dd2 growth: inhibitors of Plasmodium falciparum Dd2 growth. P. falciparum Dd2 growth, SYBR Green, 72 h. Potency, µM (doses to about 28.9 µM), without a hit: at the top dose activity, negative = inhibition, hits mostly inhibitors. hit rate 4.3% among 120,000; active = well fitted inhibition curve with a large enough effect;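 also: plate controls were DMSO vehicle for no effect and reference drug for full effect; nearly all actives have a fitted effect of over 65% in size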
#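 Readout: SYBR Green fluorescence, 485 nm excitation, 535 nm emission, after ~16 h lysis at 37C. Before that, Dd2-infected red cells (2.5% hematocrit) grew 72 h with compound, 29 uM top final concentration.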
# Numbers without * were called inactive; i = inactive; [ ] = another dose, or the depositor's remark. Shown is part of a subset that was picked to be rich in hits. Potency is read from the fitted curve at half-maximal effect.
SMILES,Pf Dd2 growth
CNc1nccc(N2CCC(CC(=O)O)CC2)n1,1%
Cc1ccc(S(=O)(=O)N[C@H]2CC(C)(C)[C@@H]3C[C@@](C)(O)CC[C@]23CCC(=O)NCCc2c[nH]c3ccccc23)cc1,-15%
CCOC(=O)c1sc2ccccc2c1S(=O)(=O)Nc1cc(OC)ccc1OC,53%
COc1ccc(CCC(=O)N2[C@H]3CC[C@@H]2c2cnc(-c4ccccc4)nc2C3)cc1,-27%
Cc1ncc2n1C(=O)N(C1CCN(C(=O)c3ccccc3)CC1)C2,10%[44.1 µM]
COc1cc(=O)n2c(c1C(=O)Nc1ccc(F)cc1F)CCCC2,24%
O=C(CCc1c[nH]c2ccccc12)N1[C@H]2CC[C@@H]1c1cnc(-c3ccccc3)nc1C2,-19%
N#Cc1ccc(S(=O)(=O)N2CCOCCNC(=O)[C@H]3CCCC[C@H]32)cc1,14%
Cc1cn2nc(C(=O)N3CCN(c4ccccc4)CC3)cc2c(N(C)Cc2ccccc2)n1,-8%
O=C1[C@@H]2C[C@@H](O)CN2C2(CN(C3CCC(F)(F)CC3)C2)C(=O)N1Cc1cccc(Cl)c1,i
Cc1cc(OCCN2CCOCC2)c(C)c2c1CC[C@@H]([C@H](C)C(=O)NCc1cccnc1)C2,i
COc1ccc(C(=O)N2CCC[C@H]2c2nc(-c3ccc(OC)c(OC)c3)no2)c(OC)c1,i
COc1c(Cl)cc(Cl)cc1/C=C(\C#N)c1nc2ccccc2[nH]1,5.6µM*
COc1ccc(N2CC(C(=O)N3CCN(Cc4ccccc4)CC3)NC2=O)cc1 (stereo not given),15%
Cn1nc(C2CCN(C(=O)c3ccccc3)CC2)[nH]c1=O,8%[44.1 µM]
CC(C)(N)C(=O)N1CCCC(N2CCN(c3ccc(F)cc3)CC2)C1 (stereo not given),-27%
Cc1nn(CCC#N)c(C)c1[C@@H]1C=C[C@@H](NC(=O)CCCC(=O)O)C1,-14%[44.1 µM]
CCC(=O)N1CCc2c(C(=O)O)cccc21,-12%
CC(C)NC(=O)NC[C@H]1O[C@@H](CC(=O)N2CCN(c3ccc(F)cc3)CC2)[C@H](O)[C@@H]1O,-8%
COc1ccccc1-c1ccnc(-c2nnc(C)n2CCN2CCOCC2)c1,i
O=C(CSc1nc2c([nH]c3ccccc32)c(=O)n1-c1ccc(F)cc1)Nc1ccc2c(c1)OCO2,11µM*
CC(C)N1CC2CCC(C1)N2CC1CCCC1,-38%[44.1 µM]
O=C(CCC1N=C2c3ccccc3N=C(SCC(=O)NCCc3ccccc3)N2C1=O)NCc1ccc(F)cc1 (stereo not given),-19%
N#C/C(=C/c1ccc(Cl)cc1Cl)c1nc2ccccc2c(=O)[nH]1,26%
O=C(NCc1ccncc1)c1ccc2c(c1)OCCN(c1ccccc1)C2,-17%[44.1 µM]
SMILES,Pf Dd2 growth
O=C1CCN(S(=O)(=O)c2ccccc2)CCCN(C(=O)Cc2cccc(F)c2)CCN1,-13%
CN1C(=O)CO[C@H]2CN(Cc3ncc[nH]3)C[C@H]21,5%[44.1 µM]
COc1ccc(C(Nc2ccccn2)c2ccc3ccc(C)nc3c2O)cc1C (stereo not given),21%
CCN1CCN(c2cc(C)c3cc(NC(=O)/C=C/c4ccc(OCCC(C)C)cc4)ccc3n2)CC1,1.1µM*
Cn1cccc1CNC(=O)Cn1nc2c(cc1=O)CCCCC2,-8%
CNCCN1C(=O)CC[C@H]2CN(C(=O)c3ccc(C(C)C)[nH]c3=O)CC[C@H]21,-3%
COc1cc(CN2CCC3(CCNCC3)C2)cc(OC)c1OC,-4%
COCCc1noc(-c2ccccc2OC2CN(C(=O)C(C)C)C2)n1,3.2µM*
O=C(CN1C(=O)COc2ccc(C(=O)COc3cccc(F)c3)cc21)NCc1ccc2c(c1)OCO2,i
CCC(CC)c1cc([C@H]2CN3CC[C@H]2C[C@@H]3CNS(=O)(=O)c2cccs2)nc(-c2ccncc2)n1,1.1µM*
Cc1nonc1OCCNC(=O)C1CCC(=O)N(CCN2CCOCC2)C1 (stereo not given),17%
Cc1cccc(N2CCN(C(=O)C3CCCN(C(=O)c4cccnc4)CCC(=O)NCC3)CC2)c1 (stereo not given),6%
COc1ccc2[nH]cc(CCN=C(NC(=O)c3ccccc3C)Nc3nc(C)cc(C)n3)c2c1,8.9µM*
CC(C)C[C@@H]1N[C@H](C(=O)N2CCOCC2)Cc2cn(Cc3ccncc3)c3cccc1c23,10µM*
O=C(CCc1nc2ccccc2[nH]1)N1[C@H]2CC[C@@H]1c1cnc(-c3ccc(F)cc3)nc1C2,11µM*
COc1ccc(-n2nc3ccc(NC(=O)c4cccc(OCCC(C)C)c4)cc3n2)cc1,i
COc1ccccc1CC(=O)N1CCCc2ncc(C(=O)N3CCC(OC)CC3)cc21,1%[44.1 µM]
COc1ccc(-c2cc3ccc(O)c(CN4CCCC(C)C4)c3oc2=O)cc1 (stereo not given),1µM*
Cc1cc2c(c(=O)n(-c3ccccc3)c(=O)n2CC(=O)Nc2ccc(F)cc2)n1C,-16%
COc1cc(C(=O)NC2CCCc3c2[nH]c2c(Cl)cccc32)cc(OC)c1OC (stereo not given),1µM*
Cc1cc(C(=O)N2CCC3(CCC(=O)N(CCCn4ccnc4)C3)CC2)c(C)o1,6%
Cc1noc(C)c1[S+](=O)([O-])N1CCC2(CC1)OCCN(c1ccc(F)cc1)C2=O,-20%[44.1 µM]
CCCN(C)c1nccnc1OC1CCN(C(=O)c2cccc(OC)c2OC)C1 (stereo not given),-30%
COc1ccc(Cl)cc1C(=O)NC1CCN(C(=O)c2cc3c(=O)[nH]c(C)cn3n2)CC1,5µM*
COc1cc2c(cc1OCc1ccccc1)N([S+](=O)([O-])c1ccc3c(c1)CCO3)CC21CCN(C)CC1,3.5µM*
SMILES,Pf Dd2 growth
C[S+](=O)([O-])NC1CCN(c2nc3ncccc3o2)CC1,-3%[44.1 µM]
O=C(C1CCC(O)CC1)N1CCCC(CCc2ccccc2C(F)(F)F)C1 (stereo not given),-21%
CNC(=O)c1ccc2c(c1)N=C(C)c1cc(C)ccc1S2,i
COc1ncccc1Nc1cnc2ccc(N(C)C)nn12,i
CCOc1cc(-c2nc(C3CC(=O)N(c4ccc(F)cc4)C3)no2)cc(OCC)c1OCC (stereo not given),i
CN1CCOc2nc(-c3ccc(Oc4ccccc4)cc3)ncc2C1=O,5µM*
CN(Cc1cccnc1)C(=O)[C@H]1CN(Cc2ccccc2)C[C@H]1C(=O)O,i
O=C(CCCc1ccccc1)NCc1nnc2c(-c3nc(C4CC4)no3)cccn12,-1%
Cn1ccnc1CN1CCN(Cc2cc3n(n2)CCNC3)CC1,-13%
COCCOc1cc(C)c2c(c1C)C[C@H](C(C)C(=O)N1CCCCC1)CC2 (stereo not given in full),-7%[44.1 µM]
c1ccc(Nc2cc3c(cn2)CN(Cc2cnc[nH]2)CCN3)cc1,-5%[44.1 µM]
Cc1ccc(-c2cc(-c3ccncc3)c3cncn3c2)cn1,-7%[44.1 µM]
Cc1ccc(CN(C)C2CCc3nn(C)c(=O)n3CC2)nc1 (stereo not given),35%
COc1cccc(CN2CCCC(c3ccc(C(=O)O)cc3)C2)c1OC (stereo not given),-2%
Cn1ccc2c(C(=O)NCCc3cnc[nH]3)nc(-c3cccc(CO)c3)cc21,i
O=C(Cc1cccc(F)c1)NC1CCN(c2cc(-c3ccc(F)cc3)[nH]n2)C1 (stereo not given),6.3µM*
COCC[C@]1(O)CCN(Cc2cc(F)ccc2-n2cccn2)C[C@H]1C,-4%
